# The full ranking holds about 18,000 sequences; the median of “log2 normalized intensity” is about 0.36, and the highest 2% start at about 7.3. This is one part of a sample in which the highest values are shown more often than they occur.
# Molecular target: T1, HNF4alpha8 (COS-7 nuclear extract) (Homo sapiens, UniProt P41235-5 1-452)
# T1 sequence: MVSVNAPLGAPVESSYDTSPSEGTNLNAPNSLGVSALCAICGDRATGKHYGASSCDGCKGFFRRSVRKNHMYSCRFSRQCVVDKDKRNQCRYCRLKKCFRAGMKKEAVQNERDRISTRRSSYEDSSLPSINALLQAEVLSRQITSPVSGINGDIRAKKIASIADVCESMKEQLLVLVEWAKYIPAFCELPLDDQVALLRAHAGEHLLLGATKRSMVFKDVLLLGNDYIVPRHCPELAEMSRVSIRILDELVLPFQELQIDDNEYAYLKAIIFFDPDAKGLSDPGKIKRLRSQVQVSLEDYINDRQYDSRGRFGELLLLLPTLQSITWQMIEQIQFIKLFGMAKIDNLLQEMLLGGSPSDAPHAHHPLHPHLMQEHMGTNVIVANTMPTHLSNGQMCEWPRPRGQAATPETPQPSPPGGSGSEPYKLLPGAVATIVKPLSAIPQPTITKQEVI
# Experiment: protein-binding microarray; COS-7 nuclear extract on double-stranded Agilent 4x180k PBM; binding buffer, salt, pH and temperature not given in the material; high values mean tight binding
# Conditions: chain copies: 2; label: 3' end of strand 1 on the slide; dsDNA, one strand shown
# How it was run: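 Binding signal was defined as the normalized, background-corrected gProcessedSignal reported by Agilent software. It came from nuclear extracts of COS-7 cells transiently transfected with a human HNF4α isoform expression vector, applied to a custom Agilent SurePrint G3 4x180k array. That array held ~44,000 test sequences in quadruplicate as double-stranded ~60-nt oligonucleotides, and bound HNF4α was imaged at 2-µm resolution on an Agilent G2565CA scanner.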
row,Sequence,binding signal [log2 normalized intensity]
1,AGGCAGTCTGTTGACCTTTGGCCAAGGGCAGCCTAGGGAGATTAGAGTATCGGTCGA,8.19
2,GTGAACTTTGCCCTCTCTTTCTGGAACCTAGCCTAGGGAGATTAGAGTATCGGTCGA,5.67
3,TGACCTTTGCATTCTTACCCAAGCCCCAAAGCCTAGGGAGATTAGAGTATCGGTCGA,4.12
4,CTTGAGTCCAGGAGTGCAAAGCTGCTATGAGCCTAGGGAGATTAGAGTATCGGTCGA,-0.723
5,ATTGACATTTGGGGTCAGATAATTCTTTGCGCCTAGGGAGATTAGAGTATCGGTCGA,2.42
6,TCTTCCTAGGCAATCCCATGACCTTTGTACGCCTAGGGAGATTAGAGTATCGGTCGA,9.08
7,AGTAACCTGACCCCCAGTGGAATGTGCCCTGCCTAGGGAGATTAGAGTATCGGTCGA,4.61
8,TGAGACATGAATCCATCCCACCTCACTTATGCCTAGGGAGATTAGAGTATCGGTCGA,1.12
9,GGAGGGAACAGCAAGACTTTGGCCCTGCAGGCCTAGGGAGATTAGAGTATCGGTCGA,0.278
10,CTCGGCATCATGCCCTTTGGCCCCCAGAGCGCCTAGGGAGATTAGAGTATCGGTCGA,7.18
11,GATACAACGGTTCAAAGGACAGACTTTGGAGCCTAGGGAGATTAGAGTATCGGTCGA,4.08
12,CTATGGAACATGGACTTTGAACCTCTCTTCGCCTAGGGAGATTAGAGTATCGGTCGA,9.09
13,CTTGTGTAATAACGAGACCTTAGCCCTGAAGCCTAGGGAGATTAGAGTATCGGTCGA,-0.451
14,TTTTGATCAAGGAGGACTTTGGAATGGCAGGCCTAGGGAGATTAGAGTATCGGTCGA,4.79
15,CCCCCGCAACTATTTATGAGTCTTGGGAATGCCTAGGGAGATTAGAGTATCGGTCGA,0.709
16,CCCAAGATGGATTGGGTCCACACATTCCTAGCCTAGGGAGATTAGAGTATCGGTCGA,0.829
17,GGGCCCTGACCTCAAGTGACCTTTGACCTCGCCTAGGGAGATTAGAGTATCGGTCGA,12
18,AAGTGCGTCCTGTGGCAAAGGTGAATGACCGCCTAGGGAGATTAGAGTATCGGTCGA,2.99
19,GGTCTCCTTGCCCCACCCCCCACCCCAGAAGCCTAGGGAGATTAGAGTATCGGTCGA,6.87
20,ATGTTAGTCTTGAGTCCCAAAGTCCAAAGGGCCTAGGGAGATTAGAGTATCGGTCGA,6.25
21,TTGAAGAAATGGTGGACTTTGTAGCTCAAAGCCTAGGGAGATTAGAGTATCGGTCGA,4.79

row,Sequence,binding signal [log2 normalized intensity]
1,ACTAAAGGTTAAACATGTACTCTGTACTCCGCCTAGGGAGATTAGAGTATCGGTCGA,3.43
2,ACTGACCTTTGAGAGTCAACACTGAAATAGGCCTAGGGAGATTAGAGTATCGGTCGA,2.06
3,GTCAAGTAGAGACCTGTCTTCCTGGTGACCGCCTAGGGAGATTAGAGTATCGGTCGA,2.25
4,CTTTGGACTTTCAAAAGTTAAGGTCAAGACGCCTAGGGAGATTAGAGTATCGGTCGA,2.78
5,CTTTAACGACCTTTGGACTTGAATTATCCTGCCTAGGGAGATTAGAGTATCGGTCGA,8.83
6,AATTCTCATGGAGGACTTTGGCCTTTTGTGGCCTAGGGAGATTAGAGTATCGGTCGA,6.71
7,TTATCTCAGATGAGACTTTGGACTTTTGAAGCCTAGGGAGATTAGAGTATCGGTCGA,8.04
8,TTGGAGAATGCCTTTTGTGTAGGAGTACACGCCTAGGGAGATTAGAGTATCGGTCGA,1.46
9,GAATCAATGCCTGATTCCAAAGTCCACTTTGCCTAGGGAGATTAGAGTATCGGTCGA,7.71
10,GTTAGAACAAAGTCCAAATTCCTAACTATGGCCTAGGGAGATTAGAGTATCGGTCGA,4.38
11,ATTTATCAAGATGAACTTTGACCCACCTACGCCTAGGGAGATTAGAGTATCGGTCGA,8.8
12,TGGACTTTGCACTAAAAGCCATGAGAAGGTGCCTAGGGAGATTAGAGTATCGGTCGA,5.41
13,TCCTAGACCTTTGACCTTTATACCTGTACGGCCTAGGGAGATTAGAGTATCGGTCGA,6.76
14,ATATCCCTGAGAGGCCAGTTTGACCTTTGCGCCTAGGGAGATTAGAGTATCGGTCGA,8.82
15,CCATTTTGGACTTTGACCTCCAAAATTATAGCCTAGGGAGATTAGAGTATCGGTCGA,10.9
16,GGTGTGAGAGGGCAAAGGTCACAGCATTAGGCCTAGGGAGATTAGAGTATCGGTCGA,7.08
17,GTGACTACCTGGTTAAAAGGACAACCTTCGGCCTAGGGAGATTAGAGTATCGGTCGA,-0.397
18,CCTCCAGCTCTTTTGAACCCAAGGCCAAACGCCTAGGGAGATTAGAGTATCGGTCGA,2.07
19,AAATGTAATCAGCAAGTTTTATATGAAAACGCCTAGGGAGATTAGAGTATCGGTCGA,0.415
20,CTGCCCAGACCTTATCTTGCATTTCTTCAGGCCTAGGGAGATTAGAGTATCGGTCGA,0.246
21,ACCCAGGTGTGTTGCAACTTTGACTATAGCGCCTAGGGAGATTAGAGTATCGGTCGA,0.342
